Most compounds without a hit are left out; they make up all but 2.4% or so of the library.
Pol eta inh = blocks human DNA polymerase eta activity. recombinant Pol eta, fluorescent DNA replication assay. Potency, µM (titrated, usually from 114 µM), actives largely listed as inhibitors. 390,000 tested, 1.2% active
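Pol eta at 10 nM preincubated with compounds 15 min at room temperature; reaction started with fluorescent substrate (50 nM final) and read kinetically at 0 and 10 min.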
Pol kappa inh = inhibitors of human DNA polymerase kappa. Q9UBT6. purified Pol kappa, fluorescent DNA synthesis assay, 10 min. Potency, µM (titrated, usually from 107 µM), hits mostly inhibitors. 400,000 tested, 0.53% active
Target sequence (Q9UBT6 whole entry, looked up): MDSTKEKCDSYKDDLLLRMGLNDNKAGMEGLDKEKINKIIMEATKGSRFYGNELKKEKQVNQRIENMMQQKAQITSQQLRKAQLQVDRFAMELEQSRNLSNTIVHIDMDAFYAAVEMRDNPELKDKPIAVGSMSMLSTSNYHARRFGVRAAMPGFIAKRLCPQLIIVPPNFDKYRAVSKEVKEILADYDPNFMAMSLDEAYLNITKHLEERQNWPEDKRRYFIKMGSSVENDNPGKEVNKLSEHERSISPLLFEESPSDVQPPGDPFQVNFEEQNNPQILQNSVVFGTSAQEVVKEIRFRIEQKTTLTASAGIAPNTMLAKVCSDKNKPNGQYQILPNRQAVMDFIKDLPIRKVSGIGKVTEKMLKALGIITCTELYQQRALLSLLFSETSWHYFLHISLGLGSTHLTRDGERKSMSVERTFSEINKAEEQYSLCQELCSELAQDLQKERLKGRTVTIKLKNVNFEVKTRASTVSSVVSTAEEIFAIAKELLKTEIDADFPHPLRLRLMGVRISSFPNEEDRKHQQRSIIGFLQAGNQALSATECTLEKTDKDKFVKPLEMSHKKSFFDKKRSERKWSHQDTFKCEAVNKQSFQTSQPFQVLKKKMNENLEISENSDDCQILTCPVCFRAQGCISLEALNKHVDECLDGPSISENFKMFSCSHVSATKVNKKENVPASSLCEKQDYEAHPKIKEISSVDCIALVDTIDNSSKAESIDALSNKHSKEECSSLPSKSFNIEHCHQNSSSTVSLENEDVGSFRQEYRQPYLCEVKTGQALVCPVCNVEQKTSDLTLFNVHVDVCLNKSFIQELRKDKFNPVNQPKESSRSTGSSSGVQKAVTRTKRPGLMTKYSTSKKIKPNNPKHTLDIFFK
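50 nM final substrate added after 15 min RT preincubation of 10 nM Pol kappa with compound; fluorescence read at 0 and 10 min.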
WRN inhibitor = inhibitors of human WRN helicase | Q14191 | WRN helicase unwinding, fluorescent forked duplex, kinetic | Potency, µM (series often up to 114 µM), usual class: inhibitors | 360,000 tested, 0.46% active | AID 651768; further: nearly all actives have a fitted effect of over 55% in size
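Fluorescence dequenching readout, ex 525 nm/em 598 nm, kinetic mode: forked duplex DNA (100 nM final) with adjacent fluorophore and quencher unwound by WRN (20 nM final) with 2 mM ATP. Compound preincubation 15 min, room temperature.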
POLB inh = blocks human DNA polymerase beta activity | P06746 | Pol beta primer extension/strand displacement, fluorescence kinetic | Potency, µM (titrated, usually from 114 µM), most hits filed as inhibitors | 340,000 tested, 1.3% active | AID 485314
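Reaction started by 50 nM substrate onto compound-treated Pol beta (10 nM, 15 min preincubation, room temperature); plates read at 0 min and 10 min. Normalized concentration-effect data fitted by four-parameter Hill equation.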
FEN1 inh = blocks human flap endonuclease 1; 390,000 tested, 0.35% active; Recombinant FEN1 flap cleavage, fluorescence, 15 min; Potency, µM (titrated, usually from 114 µM), hits mostly inhibitors; AID 588795; further: nearly all actives have a fitted effect of over 65% in size
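Read-out was taken twice, immediately and after 15 min, following addition of 50 nM substrate to 10 nM FEN1 that had sat with test compound for 15 min at room temperature. Curves came from a four-parameter Hill model.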
POLI inh = inhibitors of human DNA polymerase iota; 390,000 tested, 1% active; Q9UNA4; AID 588590; Potency, µM (titrated, usually from 115 µM), most hits filed as inhibitors; Pol iota fluorescent replication assay, 10 min
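Fluorescent replication assay read twice, at 0 min and 10 min after adding 50 nM (final) substrate. Enzyme (10 nM) and compounds were first incubated 15 min at room temperature; enzyme-free buffer wells were negative controls.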
Each line names hits and unclear results; the compound was inactive in the other large screens; ! = not active in a repeat. The call rests on the fitted dose curve; in most records, active means well fitted curve in the direction sought with a large enough effect; inconclusive means small, poorly fitted or top-dose-only effect, or another doubt; inactive means no such curve, though single readings can be large; an effect the other way counts as inactive or inconclusive.

COc1ccc(/C=N/NC(=O)Cc2ccc(Cl)cc2)cc1OC	none
COc1ccc(-c2noc(CSc3nc4ccccc4[nH]3)n2)cc1OC	none (no result: WRN inhibitor)
C/C(N)=C(/C#N)C(=O)CSc1nnc(Nc2cccc(C)c2C)s1	POLI inh inconclusive
Cc1nnc2c3ccccc3nc(Nc3ccccc3C(=O)O)n12	Pol eta inh 79µM, FEN1 inh inconclusive (no result: WRN inhibitor)
Cc1cc(C)n2nc3nc(N4CCCCC4)nc(-c4ccco4)c3c2n1	Pol eta inh 10µM, Pol kappa inh 31.6µM, WRN inhibitor inconclusive, POLB inh 10µM, FEN1 inh inconclusive, POLI inh inconclusive
O=C(Nc1ccc(Cl)c(Cl)c1)N1CCCCCC1	Pol kappa inh 89µM, FEN1 inh inconclusive, POLI inh inconclusive
Cc1cn2c(=O)cc(COC(=O)c3ccccc3F)nc2s1	none (no result: WRN inhibitor)
CCn1c(C)c(C2=CCN(S(=O)(=O)c3ccccc3)CC2)c2ccccc21	none
CCCn1c(=O)c2ccccc2n2c(SCC(=O)c3ccccc3)nnc12	none
Cc1ccc2oc(-c3cccc(NC(=S)NC(=O)c4cccs4)c3)nc2c1	none
C[C@H](O)[C@@H]1C(=O)N2CCc3ccc(N4CCOCC4)cc3[C@@H]2C[C@@H]1N(C)C(=O)Nc1ccccc1	none (no result: POLB inh)
COc1ccc(CCn2c(=S)[nH]c3cc(C(=O)NCc4ccco4)ccc3c2=O)cc1OC	Pol eta inh inconclusive, POLB inh 22µM
Cc1ccc(S(=O)(=O)/N=C2\C=C(Nc3ccc(O)cc3)C(=O)c3ccccc32)cc1	Pol eta inh inconclusive, WRN inhibitor inconclusive, FEN1 inh inconclusive, POLI inh 44.7µM (no result: POLB inh)
O=C(O)c1cccnc1SCC(=O)N1CCCc2ccccc21	Pol eta inh 20µM, POLB inh inconclusive, POLI inh inconclusive
CCCCC1=CC2=CC(=O)C(C)(OC(=O)CC)C(=O)C2=CN1c1cccc(C#N)c1 (configuration not stated)	POLI inh inconclusive (no result: POLB inh)
O=C(CSc1ccc(-c2ccco2)nn1)c1ccccc1	Pol kappa inh inconclusive, WRN inhibitor inconclusive, POLB inh 11.2µM, POLI inh 50.1µM
Cc1ccc(C=Nc2ccccc2C(N)=O)o1	none
c1ccc(-c2nn3c(Cn4nnc5ccccc54)nnc3s2)nc1	Pol eta inh 79µM, Pol kappa inh inconclusive, POLB inh 18µM, POLI inh inconclusive
CCCCC1=CC2=CC(=O)C(C)(OC(=O)c3cccs3)C(=O)C2=CO1 (configuration not stated)	Pol eta inh 22µM, Pol kappa inh inconclusive, POLI inh inconclusive (no result: POLB inh)
O=C(CSc1nc2cc([N+](=O)[O-])ccc2n1-c1ccccc1)NCc1ccc2c(c1)OCO2	POLB inh 10µM, POLI inh inconclusive
COc1cc(/C=N/NC(=O)c2ccc3c(c2)OCO3)ccc1O	POLB inh inconclusive
COc1ccc(CC(=O)Nc2nc(OCCN3CCCC3=O)cnc2-c2cccc(C(F)(F)F)c2)cc1	none (no result: Pol eta inh, Pol kappa inh, POLB inh, FEN1 inh, POLI inh)
CC(=O)N1CCc2cc(S(=O)(=O)CCC(=O)NCc3ccc4c(c3)OCO4)ccc21	Pol eta inh inconclusive, POLB inh 45µM
COc1ccc(NC(=O)c2cc3cccc(OC)c3oc2=Nc2ccc(C(=O)O)cc2)cc1OC	Pol eta inh 14µM, POLB inh inconclusive
O=C(Cc1cccc2ccccc12)N/N=C/c1ccc(F)cc1	none
COc1ccc(C(=O)COC(=O)/C=C/c2ccco2)cc1F	Pol eta inh inconclusive, Pol kappa inh inconclusive, POLI inh 35µM (no result: POLB inh)
Cc1cc(SCC(=O)c2ccc3c(c2)OCO3)nc2ccccc12	none
Cc1cc(N)ccc1N1CCCC1	WRN inhibitor 50.1µM, FEN1 inh 39.8µM, POLI inh inconclusive
COc1ccc(C2CC(=O)c3cc(-c4nc(-c5cccc([N+](=O)[O-])c5)cs4)c(=O)n(-c4ccc(F)cc4)c3C2)cc1 (configuration not stated)	none (no result: WRN inhibitor)
CN(C)c1nc(N/N=C/c2ccccc2O)nc(Nc2ccc(F)cc2)n1	Pol eta inh 79µM, Pol kappa inh inconclusive, POLB inh inconclusive
CCCS(=O)(=O)NC(=O)C1(C)CCCN(C(=O)c2cccc(OC(F)(F)F)c2)C1 (configuration not stated)	none (no result: Pol eta inh, Pol kappa inh, POLB inh, FEN1 inh, POLI inh)
COc1ccc(C(=O)CSc2ccc(-c3ccccc3)nn2)cc1	none
CN(C)c1cccc2c1c(NS(=O)(=O)c1cn(C)cn1)nn2C	POLI inh 40µM
CCN(CC)C(=O)/C(C#N)=C/c1cc(O)c(O)c([N+](=O)[O-])c1	Pol kappa inh 6.7µM (no result: Pol eta inh, WRN inhibitor, POLB inh, FEN1 inh, POLI inh)
CCc1cccc(NC(=O)CCc2nc3sc4c(c3c(=O)[nH]2)CCCC4)c1	Pol eta inh 32µM, Pol kappa inh inconclusive, POLI inh 18µM (no result: POLB inh)
Cc1nnc2ccc(-c3cccc(NC(=O)Cc4cccs4)c3)nn12	Pol eta inh inconclusive, Pol kappa inh inconclusive, POLB inh 13µM, POLI inh 35µM
CCOC(=O)CSC1=NC(=O)/C(=C/c2ccc(OC)cc2)S1	WRN inhibitor 50.1µM
COc1cc(/C=N/NC(=O)c2ccncc2)ccc1OCCN1CCCCC1	Pol kappa inh inconclusive, POLB inh inconclusive, POLI inh inconclusive
Cc1cc(C)c2oc(-c3ccc(C)c(NC(=S)NC(=O)c4cccs4)c3)nc2c1	none
O=C(Nc1nc(-c2ccccn2)cs1)c1ccco1	Pol eta inh inconclusive, POLB inh inconclusive
CN(C)c1ccc(/C=C/c2sc3ccccc3[n+]2Cc2ccccc2)cc1	Pol kappa inh inconclusive, FEN1 inh inconclusive, POLI inh 79.4µM (no result: Pol eta inh, WRN inhibitor, POLB inh)
Cc1ccc(S(=O)(=O)N2CCCCC2C(=O)NCc2ccco2)cc1 (configuration not stated)	Pol eta inh inconclusive, POLI inh 89µM
c1cc(N2CCCCC2)nc(N2CCCCC2)n1	none (no result: POLB inh)
CCn1c(=N)c(S(=O)(=O)c2ccccc2)cc2c(=O)n3ccccc3nc21	none
O=C(Nc1ccc(Cl)cn1)c1cc2c(s1)-c1ccccc1OC2	none
CCNC(=O)[C@@H]1CCCN1C(=O)[C@H](CCCN=C(N)N)NC(=O)[C@H](CC(C)C)NC(=O)[C@@H](Cc1c[nH]c2ccccc12)NC(=O)[C@H](Cc1ccc(O)cc1)NC(=O)[C@H](CO)NC(=O)[C@H](Cc1c[nH]c2ccccc12)NC(=O)[C@H](Cc1cnc[nH]1)NC(=O)[C@@H]1CCC(=O)N1	none (no result: Pol eta inh, WRN inhibitor, POLB inh, FEN1 inh, POLI inh)
COc1ccccc1C1(O)CC2CCC(C1)N2S(=O)(=O)c1ccc(C(C)=O)cc1 (configuration not stated)	POLI inh 100µM
